Only some compounds are listed: those with a hit (about 4.3% of all), similar ones and a draw of the others.
SMARCA2 activ = activators of SMARCA2 function; MG213 cells, MMTV-luciferase reporter, dexamethasone, overnight; activation, % at 9.1 µM; actives 1% (n = 370,000); AID 652017; in the data active means activation above about 7.8%;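 further: 0% = vehicle wells and 100% = reference activator wells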
Wnt bcat act = activators of Wnt/beta-catenin signaling; Wnt/beta-catenin reporter cell assay, activator, plate reader; activation, % at 9.35 µM; actives 1.2% (n = 300,000); AID 743398; in the data active means activation above about 30%, passing the limit was not always enough; inconclusive means no clear call, values can overlap the other calls;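 further: 0% = neutral control wells and 100% = positive control wells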
MITF act = increases MITF-driven TRPM1 promoter luciferase signal; SK-MEL-5 TRPM1-promoter luciferase, 24 h; % of positive control, neutral wells = 0; actives 0.75% (n = 300,000); AID 588334; activation, % at 12.5 µM;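 active means mean activation of at least 80% with every replicate also reaching 80%; inconclusive means mean reaches 80% but some replicate falls short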;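 further: 0% = neutral control wells and 100% = parthenolide positive control wells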
HSF1 inh = HSF1 inhibition | NIH3T3-HGL HSE-luciferase, MG132-induced, luminescence 8 h; hits give low values | activity change, negative = inhibition, % at 7.5 µM (by protocol) | actives 0.77% (n = 300,000) | AID 2098;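 active means more than half of replicate wells show activity change below -50%, luminescence cut by over half; inconclusive means some wells, but at most half, below -50%; inactive means no replicate well below -50%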;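 further: luciferase reports HSF-1 transcriptional activity via heat shock element; 0% = median of DMSO wells and -100% = zero luminescence signal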
esBAF inh = SWI/SNF esBAF complex inhibition | mouse ES cells, Bmi1-luciferase knock-in reporter, 24 h; 100% = twice the neutral-well signal | actives 2% (n = 350,000) | reporter increase, % at 12.5 µM | AID 602393; in the data active means activation above about 40%; inconclusive means no clear call, values can overlap the other calls;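 further: 0% = median of the plate's neutral control wells and 100% = double that signal; a rise in the Bmi1 reporter signal indicates esBAF inhibition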
HSF1 activator = increases HSF-1 driven luciferase reporter signal; activation, % at 9 µM; NIH3T3-HGL HSF-1 luciferase reporter, MG132, 8 h; 100% = twice DMSO control signal; actives 1.7% (n = 300,000);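 active means mean replicate activation of at least 50% with a set share of replicates each reaching 50%; inconclusive means only one of those two conditions met; inactive means mean below 50% and too few replicates reaching it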;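 further: 0% = median of the neutral control wells and 100% = twice that signal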
Starred values were filed as active, the others as inactive; ? = inconclusive; / = no result given.

SMILES	SMARCA2 activ	Wnt bcat act	MITF act	HSF1 inh	esBAF inh	HSF1 activator
CCN1C(=O)c2cccc3c(S(=O)(=O)Nc4ncccc4C)ccc1c23	1	12	-8	41	-4	89*
COCC(=O)N1C[C@H](C)[C@@H](OC)CN(C)C(=O)c2cc(NC(=O)NC(C)C)ccc2OC[C@H]1C	/	/	/	/	2	/
COc1ccc(NC(=O)N(C)C[C@@H]2OCCCC[C@@H](C)Oc3ccc(NC(=O)Nc4ccc5c(c4)OCO5)cc3C(=O)N([C@@H](C)CO)C[C@H]2C)cc1	/	/	/	/	-1	/
CCCC#Cc1ccc2c(c1)O[C@@H](CN(C)C(=O)CN(C)C)[C@@H](C)CN([C@@H](C)CO)S2(=O)=O	/	/	/	/	5	/
O=S(=O)(N[C@H]1CC[C@@H](CCn2cc(-c3ccc(F)cc3)nn2)O[C@@H]1CO)c1ccccc1F	/	/	/	/	9	/
CCN1[C@@H]2c3ccc(-c4cccc(F)c4)c(=O)n3C[C@@H]2[C@@H](CO)[C@@H]1C(=O)N[C@@H](C)c1ccccc1	/	/	/	/	-5	/
Cn1cc(/C=N/Nc2ccccc2)c2ccccc21	0	-1	16	5	/	14
C[C@@H]1CN([C@H](C)CO)C(=O)Cc2cc(N(C)C)ccc2O[C@@H]1CN(C)S(=O)(=O)c1ccccc1	/	/	/	/	-1	/
Cc1ccc(S(=O)(=O)Nc2cccc3c2O[C@H](CN(C)C(=O)Nc2cccc4ccccc24)[C@@H](C)CN([C@H](C)CO)C3=O)cc1	/	/	/	/	11	/
Cc1noc(C)c1CSCC(=O)Nc1ccc(S(=O)(=O)C(F)F)cc1	-2	-4	14	-58*	/	-69
C[C@H]1CN([C@@H](C)CO)C(=O)Cc2cc(NS(=O)(=O)c3cccs3)ccc2O[C@@H]1CN(C)S(=O)(=O)c1cccs1	/	/	/	/	-3	/
CCc1ccc(/C=C/C(=O)c2ccc(N3CCOCC3)cc2)cc1	2	9	13	24	/	55*
CCS(=O)(=O)NCC[C@@H]1CC[C@@H](NS(=O)(=O)c2cccc(F)c2)[C@@H](CO)O1	/	/	/	/	2	/
Cc1ccc2c(CN3CCN(S(=O)(=O)/C=C/c4ccccc4)CC3)cc(=O)oc2c1	-1	/	3	28	-2	78*
O=C(/C=C/c1ccccc1)Nc1cccc(C(=O)NCCc2ccccc2)c1	1	11	?	/	62*	/
Cc1c(C(=O)Nc2ccc(Nc3ccccc3)cc2)cccc1[N+](=O)[O-]	-1	-2	-4	5	-4	14
COC(=O)c1c(C)[nH]c(C(=O)CSc2nnnn2-c2ccccc2)c1C	1	-3	-2	6	48*	9
CC(=O)Nc1ccc(-c2ccccc2)s1	-2	/	2	-6	-10	10
O=C(NC1CCCCC1)C(c1ccco1)N(C(=O)c1csnn1)c1ccc(Cl)cc1 (stereo not given)	-3	-10	/	-89*	2	-90
CS(=O)(=O)c1ccc(S(=O)CC(=O)OCc2ccccc2)c([N+](=O)[O-])c1 (stereo not given)	-14	-7	-82	-94*	/	-94
O=C(CC1CC1)Nc1ccc2c(c1)[C@H]1C[C@H](CC(=O)NC3CCCC3)O[C@H](CO)[C@H]1O2	/	/	/	/	0	/
CN1c2ccc(-c3cccc(C#N)c3)cc2[C@H]2[C@H](CCN2S(=O)(=O)c2ccccc2F)[C@H]1CO	/	/	/	/	-7	/
Cc1ccc2cc(/C=N/NC(=O)c3ccc(F)cc3)c(Cl)nc2c1	-3	0	4	-4	/	0
C=CCN=c1scc(-c2ccco2)n1/N=C/c1ccc(O)c(O)c1O	2	42*	39	9	/	10
CN(C)c1ccc(C=NNc2nc3c([nH]2)c(=O)n(C)c(=O)n3C)cc1	-3	2	22	/	-7	/
SMILES	SMARCA2 activ	Wnt bcat act	MITF act	HSF1 inh	esBAF inh	HSF1 activator
COC(=O)c1ccc2c(=O)n(CC3CCCO3)c(SCC(=O)Nc3ccccc3Cl)nc2c1 (stereo not given)	-2	/	/	5	50*	16
C[C@@H]1CCCCO[C@@H](CN(C)S(=O)(=O)c2ccccc2)[C@@H](C)CN([C@@H](C)CO)C(=O)c2cc(NC(=O)Nc3ccc4c(c3)OCO4)ccc2O1	/	/	/	/	15	/
COc1ccc(NS(=O)(=O)c2cn(C)c(=O)n(C)c2=O)cc1	-5	42*	-8	0	1	-2
Cc1cccc(-c2cc3nc(-c4ccccc4)cc(=O)n3[nH]2)c1	5	?	50	21	17	27
CSc1cc(-c2ccco2)oc1C(=O)c1ccco1	-3	2	/	21	/	51*
CC(C)NC(=O)N(C)C[C@@H]1Oc2c(NS(C)(=O)=O)cccc2C(=O)N([C@H](C)CO)C[C@H]1C	/	/	/	/	-1	/
CC1CCN(S(=O)(=O)c2ccc(NC(=O)c3ccncc3)cc2)CC1	-4	-2	-21	0	/	-3
COc1ccc(C(O)c2nc(-c3ccc4ccccc4c3)cs2)cc1 (stereo not given)	-1	1	/	/	58*	/
O=C(N/N=C/c1coc2ccccc2c1=O)c1ccc(Cl)cc1	-1	0	0	1	/	-3
C=C(C)CNC(=O)CCc1nnc(Cc2cccc(C(F)(F)F)c2)o1	5	56*	78	/	/	/
COCc1cc(=O)oc2cc(NC(=O)c3ccc(C(C)(C)C)cc3)ccc12	/	/	-2	10	-1	57*
Cc1ccc2nc(-c3ccc(Cl)cc3)c(Cc3ccsc3)n2c1	7.8*	7	/	/	/	/
CCN1CCN(c2cc(C)c3cc(NC(=O)c4ccc5c(c4)OCO5)ccc3n2)CC1	4	1	19	0	5	-7
CCCNC(=O)C[C@H]1CC[C@@H]2[C@H](COC[C@@H](O)CN2Cc2ccc(Cl)c(Cl)c2)O1	/	/	/	/	0	/
CCCCCN1C=CC(=C2C(=O)c3ccccc3C2=O)C=C1	-8	0	-98	-81*	/	-85
CCN(CC)c1ccc2nc3c4ccccc4c(=O)cc-3oc2c1	2	0	/	-63*	/	-68
COc1ccc(NC(=O)N(C)C[C@@H]2Oc3c(NC(=O)Nc4c(C)noc4C)cccc3C(=O)N([C@H](C)CO)C[C@H]2C)cc1	/	/	/	/	-4	/
COc1ccc(CN(C)C[C@H]2Oc3ccc(NS(=O)(=O)c4ccccc4)cc3C(=O)N([C@H](C)CO)C[C@@H]2C)cc1	/	/	/	/	-4	/
CCc1c(C)nc(SCC(=O)Nc2cccc(Br)c2)[nH]c1=O	-1	/	4	21	-1	57*
COc1cccc(CNC(=O)[C@H]2[C@H](CO)[C@H]3Cn4c(cccc4=O)[C@@H]2N3C(=O)C2CCC2)c1	/	/	/	/	-3	/
CCOc1ccc(NC(=O)c2ccc3c(c2)N(C)CCS3)cc1	3	37*	/	/	72*	/
COc1ccc(-c2csc(Nc3ccc(C)cn3)n2)cc1	-4	13	53	5	/	13
CC(C)[C@@H](CO)NC(=O)c1ccc2c3n(nc2c1)-c1ccc(Cl)cc1CO3	5	45*	89*	-2	59*	18
